# Test results published in PubChem BioAssay AID1469 (National Center for Advancing Translational Sciences (NCATS), 2008).
# Out of some 280,000 compounds screened, about 180 (0.064%) were called active. The entries come from a sample that favours actives as a whole. Unmarked numbers belong to inactive results. Calls follow the shape of the dose curve; as a rule, active = well fitted inhibition curve with a large enough effect; inconclusive = small, poorly fitted or top-dose-only effect, or effect the other way; inactive = flat fitted curve, though single readings scatter.
# Molecular target: Thyroid hormone receptor beta (Homo sapiens) (UniProt P10828)
# Sequence (P10828 whole entry, looked up): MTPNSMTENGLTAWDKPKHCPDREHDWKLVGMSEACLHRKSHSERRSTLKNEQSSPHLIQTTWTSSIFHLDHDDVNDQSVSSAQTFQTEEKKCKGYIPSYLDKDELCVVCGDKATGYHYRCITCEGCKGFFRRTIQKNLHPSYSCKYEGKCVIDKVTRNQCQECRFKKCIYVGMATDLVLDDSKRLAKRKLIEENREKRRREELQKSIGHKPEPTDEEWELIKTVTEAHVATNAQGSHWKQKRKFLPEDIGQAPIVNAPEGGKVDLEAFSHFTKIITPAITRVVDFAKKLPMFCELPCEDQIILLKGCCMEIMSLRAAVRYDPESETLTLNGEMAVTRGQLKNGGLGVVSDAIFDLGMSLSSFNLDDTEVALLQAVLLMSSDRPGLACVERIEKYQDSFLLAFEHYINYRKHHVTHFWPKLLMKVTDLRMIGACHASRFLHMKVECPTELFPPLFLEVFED
# Experiment: qHTS for Inhibitors of the Interaction of Thyroid Hormone Receptor and Steroid Receptor Coregulator 2; also: nearly all actives have a fitted effect of over 50% in size;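 as to activity change, negative = inhibition: plate controls were bound peptide for no effect and peptide without receptor for full effect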
# Settings: TRbeta-SRC2 peptide binding, fluorescence polarization, receptor liganded with 1 µM T3; series mostly up to 106 µM; activity change, negative = inhibition: at the top concentration
# From the text: NIH Molecular Libraries Probe Production Network [MLPCN]
# NIH Chemical Genomics Center [NCGC]
# Assay Provider: R. Kip Guy, St. Jude Children's Research Hospital
# Thyroid receptor (TR) regulates many homeostatic processes including basal metabolism, cardiovascular function, body weight, and lipid trafficking. TR modulators are potential therapeutics for obesity and hyperlipidemias but current thyroid analogs have undesirable side effects, particularly cardiac stimulation. To identify inhibitors that specifically prevent the interaction of TR with the steroid receptor coregulator 2 (SRC2), a fluorescence polarization assay was screened. This assay detects interaction of the ligand-binding domain of human TRb with a Texas Red labeled SRC2 peptide, corresponding to a 20 amino acid region of the nuclear receptor interaction domain (Arnold et al., 2006). Small molecule inhibitors that block the interaction of TR and SRC2 are detected by a decrease in fluorescence polarization.
# Arnold, L. A.; Estebanez-Perpina, E.; Togashi, M.; Shelat, A.; Ocasio, C. A.; McReynolds, A. C.; Nguyen, P.; Baxter, J. D.; Fletterick, R. J.; Webb, P.; Guy, R. K. A high-throughput screening method to identify small molecule inhibitors of thyroid hormone receptor coactivator binding. Sci STKE 2006, p 13.
# NCGC Assay Protocol Summary:
# For screening, 5 uL/well 0.6 uM TRb and 20 nM SRC2 Texas Red in protein buffer (20mM Tris hydrochloride, 100mM NaCl, 10% glycerol, 1mM EDTA, 0.01% NP-40, 1mM DTT, 1uM T3 and 5% DMSO) was dispensed into black solid 1536-well plates (Grenier) using a solenoid-based dispenser. Following transfer of 23 nL compound or DMSO vehicle by a pin tool, the plates were centrifuged 15 s at 1000 RPM and incubated 5 hr at ambient temperature. The plates were read by an Envision (Perkin Elmer) to detect fluorescence polarization of SRC2 Texas Red (555 nm excitation and 632 nm emission). Data were normalized to unbound (all components except TRb) and bound SRC2 Texas Red controls. In this assay, we provide % activity data for each concentration as well as potencies for the active compounds.
# Keywords: NIH Roadmap, MLPCN, MLI, MLSMR, qHTS, NCGC, qHTS, thyroid hormone receptor, steroid receptor coactivator, fluorescence polarization
# Potency is read from the fitted curve at half-maximal effect.
SMILES,"activity change, negative = inhibition",Potency
CCOC(=O)c1c(C)oc2nc(C)nc(N3CCN(c4ccc(OC)cc4)CC3)c12,4.33%,–
O=C(NCCCN1CCN(c2cccc(Cl)c2)CC1)c1nnc(Cc2ccc(F)cc2Cl)o1,5.2%,–
CCn1cc(C(=O)N2CCN(c3cc(C)ccc3C)CC2)c(=O)c2cc(S(=O)(=O)N(C)C3CCCCC3)ccc21,1.74%,–
CCOc1ccc(CNC(=O)c2ccc(CS(=O)c3ccccc3)o2)cc1 (stereo not drawn),2.05%,–
O=C(/C=C/c1ccccc1[N+](=O)[O-])NCC1CCCO1 (stereo not drawn),1.44%,–
Cc1ccc(NC(=O)CN2C(=O)C(c3ccc(F)cc3)=NC23CCCCCC3)c(C)c1,-0.31%,–
O=C(/C=C/c1ccccc1[N+](=O)[O-])OC1CCCCC1=O (stereo not drawn),0.395%,–
COC(=O)c1ccc(NC(=O)CSc2n[nH]c(-c3ccccc3)n2)cc1,1.11%,–
CCN(CC)c1ccc(NC(=O)CN2C(=O)c3cccnc3Oc3ccc(Cl)cc32)c(C)c1,0.578%,–
COC(=O)CC1Oc2ccccc2-n2cc(-c3ccccc3)nc21 (stereo not drawn),2.42%,–
Cc1ccc(CNC(=O)c2c(O)nc3c(C)cccn3c2=O)cc1,-2.5%,–
O=C(Nc1nc2c(s1)CCCC2)c1ccccc1F,-5.58%,–
Oc1ccc(N=Cc2sc3ccccc3c2Cl)cc1,–,14.1 µM (active)
CCCC/C=C/CCCCO,2.76% [at 201 µM],–
Clc1cccc(-n2ncc3c(NCCc4ccccc4)ncnc32)c1,10.7%,–
CCOc1ccccc1CNC(=O)Nc1cn(CC(C)C)c(=O)c2ccccc12,-27.3%,–
Cc1ccc(C)c(Nc2nnc(-c3ccc(C)c(S(=O)(=O)N4CCCCC4)c3)c3ccccc23)c1,-0.116%,–
COc1ccc(NS(=O)(=O)c2cc3c4c(c2)CC(=O)N4CCC3)cc1Cl,5.52%,–
CC(=O)N(CCN(C(C)=O)C(C)=O)C(C)=O,3.99% [at 201 µM],–
O=C(C1CCCN(S(=O)(=O)c2cccc3nonc23)C1)N1CCN(c2ccccc2F)CC1 (stereo not drawn),-9.58%,–
COc1cccc(CNC(=O)CCC(=O)N2CC3CCCN3c3ccccc32)c1 (stereo not drawn),3.45%,–
O=C(NC1CC(=O)N(c2ccc(F)cc2)C1)c1ccc(S(=O)(=O)N2CCCC2)cc1 (stereo not drawn),-0.489%,–
O=C(NCc1ccc(F)cc1)c1ccc2nc(N3CCCCC3)sc2c1,3.71%,–
COc1ccc(-c2cc(NCc3ccc(F)cc3)n3cnnc3n2)cc1,2.27%,–
Cc1ccc(-c2nc(SCc3ccc(Br)cc3)n3[nH]c(=O)cc3n2)cc1,-0.18%,–
Cc1ccc(OCCSc2nc(-c3cccs3)nc3cc(=O)[nH]n23)cc1Cl,-6%,–
COc1ccc(Cl)cc1-n1c(CCC(=O)O)ccc1-c1ccc(C)cc1,-2.76%,–
CCN(CCCNC(=O)c1ccc(Sc2ccc(C)cc2)c(NC(C)=O)c1)c1cccc(C)c1,-0.569%,–
